Screening data from PubChem BioAssay.
DT40 TDP1 CPT – qHTS for Inhibitors of human tyrosyl-DNA phosphodiesterase 1 (TDP1): qHTS in cells in presence of CPT | AID 686979, 2013 | chicken DT40 Tdp1-/-;hTDP1 cells + 20 nM CPT, ATP luminescence, 48 h | hit rate 12% among 420,000 | Potency, µM (titrated, usually from 46.2 µM), inactives show at the top dose activity change, negative = growth inhibition, most hits filed as inhibitors; also: % is scaled to controls: 0 for no effect and ±100 for the full control effect; nearly all actives have a fitted effect of over 55% in size
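Chicken DT40 Tdp1-/- cells stably complemented with human TDP1 were seeded at 400 cells/well in medium containing 20 nM camptothecin, exposed to pin-transferred compounds, and grown at 37 °C for at least 48 hr. Viability was read as ATP luminescence.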
ClpP mod – qHTS Assay for Activators of ClpP. hit rate 1.9% among 340,000. Potency, µM (doses to about 57.5 µM), for inactives: top-dose activity change, negative = active. purified B. subtilis ClpP, FRET peptide cleavage, 20 min; active = well fitted falling curve with a large enough effect; inconclusive = small, poorly fitted or top-dose-only effect; inactive = no such curve, though single readings can be large or run the other way; also: the source files actives as falling curves though it sought activators and does not explain the sign; nearly all actives have a fitted effect of over 65% in size
Target sequence (P80244 whole entry, looked up): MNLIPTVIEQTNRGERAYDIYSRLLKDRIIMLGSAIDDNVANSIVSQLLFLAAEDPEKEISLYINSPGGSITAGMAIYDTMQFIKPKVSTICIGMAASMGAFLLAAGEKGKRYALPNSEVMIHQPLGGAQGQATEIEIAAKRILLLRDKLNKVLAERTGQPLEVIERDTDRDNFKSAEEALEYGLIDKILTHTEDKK
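Buffer: 100 mM Tris/HCl pH8, 100 mM KCl, 0.05% low protease BSA, 2.5% glycerol, 0.01% Tween-20. ClpP 10 microg/mL final; 20 min RT; delta FRET normalized to ADEP and DMSO controls.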
DT40 TDP1 no CPT – qHTS for Inhibitors of human tyrosyl-DNA phosphodiesterase 1 (TDP1): qHTS in cells in absence of CPT; DT40 Tdp1-/- hTDP1 cells, no CPT, ATP luminescence, 48 h; Potency, µM (top dose mostly 46.2 µM), for the others: top-dose activity change, negative = growth inhibition, actives largely listed as inhibitors; hit rate 15% among 420,000; AID 686978, 2013; also: % is scaled to controls: 0 for no effect and ±100 for the full control effect; nearly all actives have a fitted effect of over 55% in size
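Readout: luminescence from CellTiter-Glo after 30 min in the dark at RT. Cells: DT40 Tdp1-/- with stable hTDP1, 400/well. Exposure: compounds alone, ≥48 hr, 37 °C.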
TDP1 block – qHTS Assay for Inhibitors of Tyrosyl-DNA Phosphodiesterase (TDP1) | Tyrosyl-DNA phosphodiesterase 1 (Homo sapiens), Q9NUW8 | recombinant TDP1, AlphaScreen DNA substrate cleavage | Potency, µM (doses to about 130 µM), inactives show at the highest dose activity change, negative = inhibition, hits mostly inhibitors | hit rate 0.28% among 350,000 | AID 485290, 2010; also: % is scaled to controls: 0 for no effect and ±100 for the full control effect; nearly all actives have a fitted effect of over 40% in size
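AlphaScreen read-out: signal falls as enzyme removes the 3' tyrosine-FITC from a 5'-biotinylated DNA oligo (15 nM, 5 min, RT). Enzyme was E. coli-made recombinant Tdp1 at 1 nM, exposed to compound for 15 min beforehand; beads 10 ug/ml, 10 min.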
* marks the source's active call; other numbers are inactive results; ? = inconclusive; . = no result shown; [ ] = remark or other dose. An excerpt weighted towards active compounds, which were near 17% of everything screened. Unless noted, calls follow the shape of the dose curve; as a rule, active = well fitted curve in the direction sought with a large enough effect; inconclusive = small, poorly fitted or top-dose-only effect, or another doubt; inactive = no such curve, though single readings can be large; an effect the other way counts as inactive or inconclusive. Potency is read from the fitted curve at half-maximal effect.

SMILES	DT40 TDP1 CPT	ClpP mod	DT40 TDP1 no CPT	TDP1 block
O=C(O)c1ccc(NC2=C(Cl)C(=O)c3ccccc3C2=O)cc1	15µM*	2%	13µM*	-7%
COc1ccc(CCN(C(=O)c2snc(C(N)=O)c2N)C(C(=O)NCC2CCCO2)c2ccc(F)cc2)cc1OC (stereo not drawn)	?	1%	29µM*	11%
Clc1ccc(/C=N/N2CCN(Cc3ccccc3)CC2)cc1	?	-3%	-3%	.
CN(C)c1ccc(-c2csc(C(C)(O)c3ccccc3)n2)cc1 (stereo not drawn)	15µM*	-4%	16µM*	.
Cn1c(=O)c(CCc2ccccc2)nc2cnc(OCc3ccccc3)nc21	12%	.	-7%	.
c1ccc(CCN(Cc2ccccc2)Cc2nc(C3CC3)no2)cc1	-4%	.	11%	1%
CCOc1ccc(-n2c(=O)c3c(C)c(C)sc3n(Cc3ccc(C(C)(C)C)cc3)c2=O)cc1	21µM*	-3%	?	3%
O=C(C1CCN(c2ncnc3c2nc2n3CCCCC2)CC1)N1CCN(c2ccccc2F)CC1	?	2%	21µM*	10%
CN1CCN(S(=O)(=O)c2cccc(S(=O)(=O)c3ccc(Cl)cc3)c2)CC1	?	-2%	16µM*	3%
O=C(Oc1ccc(Cl)cc1)N1CCCCC1	-18%	-1%	-15%	-1%
COc1ccc(-c2cc(-c3nc4ccccn4c3NCc3ccccc3)ccc2OC)cc1	?	3%	?	6%
O=C(/C=C/c1ccccc1)N1CCC(N2CCC(C(=O)N3CCOCC3)CC2)CC1	1%	.	-6%	5%
CC(NC(=O)c1cc2cc(Br)ccc2oc1=N)c1ccccc1 (stereo not drawn)	16µM*	0%	16µM*	5%[56.1 µM]
Cc1ccc(NC(=O)C2=CC(c3ccc4c(c3)OCO4)=NS(=O)(=O)N2C)cc1	1%	-1%	-20%	11%
COc1ccc(-n2cc(CNCCCN3CCCC3=O)c(-c3ccccc3Cl)n2)cc1	16µM*	-3%	16µM*	.
C/C(=N\NC(=O)c1nnn(-c2nonc2N)c1CN1CCc2ccccc21)c1ccccc1O	6.5µM*	1%	6.5µM*	1%
CCCC(=O)Nc1nc(C)c(-c2csc(Nc3cc(OC)ccc3OC)n2)s1	4.6µM*	-4%	6.5µM*	11%
O=C(O)c1cccc(NC(=S)N/N=C/c2ccccc2OCc2ccc(Br)cc2)c1	?	.	?	3%
CC(C)COC(=O)N1CCN(S(=O)(=O)c2ccc3c(c2)CCC3)CC1	?	1%	?	-3%
Cc1[nH]n(C2=NCCS2)c(=O)c1N=Nc1cccc(C(F)(F)F)c1	3.7µM*	1%	2.6µM*	6%
Cc1c(C)n(Cc2ccc(F)cc2)c2ccc(C(=O)NCCCN3CCOCC3)cc12	?	-18%	16µM*	9%
Cc1nc(-n2nc(C)c(Cc3ccc(Cl)cc3)c2C)sc1C(=O)N1CCCCC1C (stereo not drawn)	-6%	1%	?	-1%
Cc1ccc(C)c(OCC(O)CN2CCCCC2C)c1 (stereo not drawn)	-20%	-2%	?	2%
Nc1nonc1-n1nnc(C(=O)N/N=C\c2cccc(Cl)c2)c1CN1CCOCC1	-4%	.	0%	1%
COc1cccc(N2CCN(c3nc(C)cc(=O)[nH]3)CC2)c1	0%	-2%	-4%	.
SMILES	DT40 TDP1 CPT	ClpP mod	DT40 TDP1 no CPT	TDP1 block
COCCCNC(=S)N/N=C/c1ccccc1O	2.6µM*	?	0.58µM*	9%
COc1cccc(-c2ccc3ncnc(NCCc4c[nH]c5ccc(OC)cc45)c3c2)c1	23µM*	.	21µM*	.
COc1ccc(S(=O)(=O)n2c(CCN3CCOCC3)nc3ccccc32)cc1	-28%	0%	21µM*	11%
CC(C)c1ccc(C(=O)C[N+]2(C)CCOCC2)cc1	-10%	2%	-18%	.
O=C(CCN1C(=O)/C(=C\c2ccccc2)SC1=S)NCCCN1CCOCC1	?	-5%	?	7%
CCCc1cc(=O)oc2c(C)c(OCC(=O)NC3CCN(Cc4ccccc4)CC3)ccc12	18µM*	-9%	?	5%
CCOc1ccc(NC(=O)C2Cc3ccccc3N2C(=O)c2ccccc2)cc1 (stereo not drawn)	23µM*	7%	21µM*	1%
COc1ccc(C=CC(=O)c2ccc([N+](=O)[O-])cc2)cc1	-7%	.	-27%	.
C=CCNC1=C(Cl)C(=O)c2ccccc2C1=O	15µM*	-2%	16µM*	9%
Cc1cccc(-n2c3nc(=O)[nH]c(=O)c-3cc3cc([N+](=O)[O-])ccc32)c1	4.6µM*	-10%	-113%	3%
COc1cc(=O)n2c(c1C(=O)N(C)Cc1nonc1C)CCN(Cc1ccccc1Cl)CC2	5%[9.04 µM]	.	-3%	.
Cc1ccc2[nH]c3c(c2c1)CN(C(=O)CC1(c2ccccc2)CC(=O)N(Cc2cccnc2)C1=O)CC3 (stereo not drawn)	?	.	16µM*	.
CCC(CC)NCc1ccc(OC)cc1OC	-1%	0%	-13%	1%
Cc1cc(=O)oc2cc(OC(C)C(=O)NCc3ccccn3)ccc12 (stereo not drawn)	-13%	3%	8%	3%
CCCCN(CC)CCCNC(=S)Nc1ccc2nc(N3CCN(CC)CC3)cc(C)c2c1	?	.	16µM*	7%
O=[N+]([O-])c1ccc(Oc2ccc(-c3nnco3)cc2)c(Cl)c1	-17%	.	-27%	16%
CCOc1cc(/C=N/Nc2nc(Nc3ccccc3)nc(N3CCCCC3)n2)ccc1OCC(=O)O	-12%	.	-23%	2%
O=C(NC1CCCC1)c1ccc2c(c1)N(Cc1ccccc1F)C(=O)c1ccccc1S2	?	-2%	15µM*	3%
Cc1cc(Br)ccc1NC(=O)c1cn(C2CCCC2)c(=O)c2c1c1ccccc1n2C	-27%	-13%	?	2%
CCc1nc(SCc2ccc(Cl)cc2)n[nH]1	-28%	0%	16%	3%
CCn1ccc2c(OCC(=O)Nc3ccc(C)c(Cl)c3)cccc2c1=O	26µM*	-17%	16µM*	3%
O=C(c1ccc(Cl)cc1)N1CCN(S(=O)(=O)/C=C/c2ccccc2)CC1	?	2%	21µM*	-3%
CCOc1ccc(S(=O)(=O)Nc2ccccc2C(=O)N2CCOCC2)cc1	-5%	.	1%	.
CCc1cc2c(CN(C)Cc3ccccc3F)cc(=O)oc2cc1O	?	.	15µM*	5%
